# Source: PubChem BioAssay (Tox21)
# Records with an inconclusive call do not appear. Where a call stands in place of a potency, no number is given. Activity calls are given as the source filed them. Calls follow the shape of the dose curve; as a rule, active = well fitted cell-killing curve with a large enough effect in the repeat runs; inconclusive = weak or mixed curves, or effect the other way; inactive = flat fitted curve, though single readings scatter.
# Experiment: qHTS assay to identify small molecule antagonists of the estrogen related receptor signaling pathway with the pleiotropic PPARgamma coactivator (PGC) cell viability counter screen (AID 1224822;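 also: viability read after 17.5 h compound exposure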)
# Settings: ERR/PGC reporter cell line viability counter screen; series mostly up to 46.1 µM
# From the text: National Center for Advancing Translational Sciences [NCATS]
# NIH Chemical Genomics Center [NCGC]
# U.S. Environmental Protection Agency [EPA]
# National Institutes of Environmental Health Sciences [NIEHS]
# National Toxicology Program [NTP]
# U.S. Food and Drug Administration [FDA]
# Estrogen related receptors (ERRs), the first orphan nuclear receptors discovered, play an important role in the control of cellular energy metabolism. ERRs are required for high-energy production in response to the environmental challenges. The pleiotropic PPARgamma coactivator (PGC) is a major partner of ERR and a key regulator in energy homeostasis. Together they have been implicated in the etiology of metabolic disorders such as Type 2 diabetes and metabolic syndrome. ERR-alpha was also identified as an adverse marker for breast cancer progression; ERR-alpha-positive tumors have a poor prognosis. To screen and to identify environmental compounds that perturb the ERR and PGC/ERR signaling pathways could provide valuable information for potential therapeutic or preventive measures in the treatment of metabolic disease. To differentiate true PGC/ERR antagonists or agonist from cytotoxic substances, the assay is multiplexed with cell viability assay.
# Tox21 Assay Protocol Summary:
# The PGC/ERR cells were dispensed at 2,000 cells/5 ul/well in 1536-well white plates using a Multidrop dispenser. After the assay plates were incubated at a 37 C/5% CO2 incubator for 6 hours, 23 nL of compounds dissolved in DMSO, positive and negative controls or DMSO only was transferred to the assay plate by a pin tool. The plates were incubated at 37 C for 17.5 hours. 1 ul/well of CellTiter-Fluor reagent was added into the assay plates using a Flying Reagent Dispenser. After 30 min incubation at 37 C/5% CO2, the fluorescence intensity in the plates was measured using a ViewLux plate reader.
# Potency is read from the fitted curve at half-maximal effect.
row,Compound,Potency
1,C[C@H]1C2Cc3ccc(O)cc3[C@@]1(C)CCN2CC1CC1,inactive
2,S=C(NC1CCCCC1)N1CCC(c2cnc[nH]2)CC1,inactive
3,Cc1nccc2c1[nH]c1ccccc12,inactive
4,N#C/C(=C/c1ccc(O)c(O)c1)C(N)=S,inactive
5,Ic1ccccc1CNC1C2CCN(CC2)C1C(c1ccccc1)c1ccccc1 (stereo not given),19.6 µM (active)
6,CCS(=O)(=O)Nc1cccc(C(=C2CCCCC2)c2cnc[nH]2)c1,inactive
7,c1ccc(C2(c3ccccc3)CC2C2=NCCN2)cc1 (stereo not given),inactive
8,O=[N+]([O-])c1c(Cl)c(Cl)cc(Cl)c1Cl,inactive
9,CC(N)[C@H](O)c1ccc(O)c(O)c1 (stereo not given in full),inactive
10,C[C@@H]1O[C@H](C[N+](C)(C)C)C[C@H]1O,inactive
11,Nc1cc2c(ncn2CCOCP(=O)(O)O)c(=O)[nH]1,inactive
12,C[N+](C)(C)CC#CCN1CCCC1=O,inactive
13,CCNC(=O)[C@H]1O[C@@H](n2cnc3c(N)ncnc32)[C@H](O)C1O (stereo not given in full),inactive
14,CC(C)(C)c1o[nH]c(=O)c1CC(N)C(=O)O (stereo not given),inactive
15,O=[N+]([O-])c1cc(O)c(O)c([N+](=O)[O-])c1,inactive
16,NC(N)=NOCCC(N)C(=O)O (stereo not given),inactive
17,C[N+]1(C)CCOC(O)(c2ccc(-c3ccc(C4(O)C[N+](C)(C)CCO4)cc3)cc2)C1 (stereo not given),inactive
18,N=C(N)c1ccc(CS(=O)(=O)F)cc1,inactive
19,Nc1ncnc2c1ncn2[C@@H]1O[C@H](COP(=O)(O)CP(=O)(O)OP(=O)(O)O)C(O)[C@H]1O (stereo not given in full),inactive
20,O=C(Cc1ccc(Cl)c(Cl)c1)N1CCCCC1CN1CCCC1 (stereo not given),inactive

row,Compound,Potency
1,N[C@@]1(C(=O)O)CC[C@@H](C(=O)O)C1,inactive
2,NCCc1ccc(S(=O)(=O)F)cc1,inactive
3,CCCCCN(C)CCC(O)(P(=O)(O)O)P(=O)(O)O,inactive
4,C[C@]12CCC3C(CC[C@H]4C[C@H](O)CC[C@]34C)C1CC[C@@H]2C(=O)CO (stereo not given in full),inactive
5,CN(N=O)c1cc(O)ccc1O,inactive
6,CCCN1CCC[C@@H](c2cccc(O)c2)C1,inactive
7,CCCn1c(=O)c2[nH]c(C3CCCC3)nc2n(CCCOC(=O)c2ccc(S(=O)(=O)F)cc2)c1=O,inactive
8,NC1CC1c1ccccc1 (stereo not given),inactive
9,COc1ccc2c(c1O)-c1cccc3c1[C@@H](C2)N(C)CC3,inactive
10,CC(=O)[C@H]1CCC2C3CC[C@H]4C[C@H](O)CC[C@]4(C)C3CC[C@@]21C (stereo not given in full),inactive
11,NCC(CP(=O)(O)O)c1ccc(Cl)cc1 (stereo not given),inactive
12,CCCCc1ccc(C(=O)O)nc1,inactive
13,CCCN(CCC)[C@H]1CCc2c(F)ccc(O)c2C1,inactive
14,O=[N+]([O-])/C=C/c1ccc2c(c1)OCO2,22 µM (active)
15,CC(C)NP(=O)(NC(C)C)OP(=O)(NC(C)C)NC(C)C,inactive
16,NCCCP(=O)(O)O,inactive
17,NC(CCCCCP(=O)(O)O)C(=O)O (stereo not given),inactive
18,CO/C=C(/C(=O)OC)c1ccccc1Oc1cc(Oc2ccccc2C#N)ncn1,inactive
19,C[C@H](N)CN1CCc2ccc(Br)cc21,inactive
20,COC[C@H]1OC(=O)c2coc3c2[C@@]1(C)C1=C(C3=O)C2CCC(=O)[C@@]2(C)C[C@H]1OC(C)=O (stereo not given in full),inactive
